The entries come from a sample that favours hits as a whole.
p53null 32C kill: p53 null cell cytotoxicity, permissive temperature. hit rate 0.62% among 55,000. Potency, µM (titrated, usually from 46.1 µM), hits mostly cytotoxic. H1299-neo p53 null cells, ATP luminescence, 24 h, 32C; note: nearly all actives have a fitted effect of over 55% in size
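AC50 values derive from Hill modelling of qHTS concentration-response data (up to 46 uM) in H1299-neo cells. Cells were treated 24 h at 32C following overnight attachment at 37C; viability was read as cellular ATP.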
GALC G270D act: enhancers of human galactocerebrosidase G270D mutant activity in cells; P54803; hit rate 0.1% among 45,000; Potency, µM (highest dose often 57.5 µM), hits mostly activators; 145M-Twi-hGALC-G270D cells, HMU-beta-Gal fluorescence, 48 h; AID 1159614; note: nearly all actives have a fitted effect of over 65% in size
Target sequence (P54803 whole entry G286D): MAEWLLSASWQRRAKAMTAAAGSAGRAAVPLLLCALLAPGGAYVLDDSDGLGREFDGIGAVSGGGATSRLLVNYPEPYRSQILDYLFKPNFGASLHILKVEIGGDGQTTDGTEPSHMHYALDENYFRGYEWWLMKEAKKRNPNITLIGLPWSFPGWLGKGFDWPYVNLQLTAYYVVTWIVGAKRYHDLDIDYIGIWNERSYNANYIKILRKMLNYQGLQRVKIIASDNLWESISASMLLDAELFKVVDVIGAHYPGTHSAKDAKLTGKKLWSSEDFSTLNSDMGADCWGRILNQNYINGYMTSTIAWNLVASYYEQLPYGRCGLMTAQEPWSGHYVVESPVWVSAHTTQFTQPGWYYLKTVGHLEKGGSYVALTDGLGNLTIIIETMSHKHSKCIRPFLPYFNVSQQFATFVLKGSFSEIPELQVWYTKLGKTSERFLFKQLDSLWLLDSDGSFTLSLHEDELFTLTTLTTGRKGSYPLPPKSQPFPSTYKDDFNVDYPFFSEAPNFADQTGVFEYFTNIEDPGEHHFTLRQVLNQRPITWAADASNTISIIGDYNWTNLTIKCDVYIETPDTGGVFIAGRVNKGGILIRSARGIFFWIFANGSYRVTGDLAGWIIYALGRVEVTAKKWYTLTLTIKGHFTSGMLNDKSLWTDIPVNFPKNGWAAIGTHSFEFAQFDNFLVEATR
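qHTS, 1536-well; 145M-Twi-hGALC-G270D cells (WT line also made) in DMEM/F12 + 10% FBS; compound incubation on live cells; HMU-β-gal 0.1 mM final, pH 5.2, NaTC; carbonate stop; fluorescence increase = enhanced residual activity.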
p53null 39C kill: p53 null cell cytotoxicity, nonpermissive temperature; H1299 p53-null (neo) cells, 39C, ATPlite viability, 24 h; hit rate 0.97% among 55,000; Potency, µM (doses to about 46.1 µM), hits mostly cytotoxic; note: nearly all actives have a fitted effect of over 50% in size
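Temperature-shift cytotoxicity format: compound titrations on p53-null or A138V-expressing H1299 cells held 24 hr at 39C, cell ATP then measured, AC50 from Hill model.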
NTMT1 inh: inhibitors of human N-terminal methyltransferase NTMT1; Q9BV86; NTMT1 MTase-Glo SAH luminescence, purified enzyme; Potency, µM (top dose mostly 114 µM), actives largely listed as inhibitors; hit rate 2.5% among 59,000; AID 1645870; note: nearly all actives have a fitted effect of over 65% in size
FH mod: Identification of activators of human fumarate hydratase by quantitative high-throughput screening; Fumarate hydratase, mitochondrial (Homo sapiens), P07954; Potency, µM (top dose mostly 79.9 µM), usual class: inhibitors; hit rate 0.22% among 54,000; FH coupled MDH/diaphorase resazurin fluorescence, 15 min; note: the screen sought activators but most active calls are inhibition curves; nearly all actives have a fitted effect of over 45% in size
Each line names hits and unclear results; the compound was inactive in the other large screens; ! = not confirmed by another sample; [ ] = another dose, or the depositor's remark. Calls come from the whole dose curve; as a rule, active = well fitted curve in the direction sought with a large enough effect; inconclusive = small, poorly fitted or top-dose-only effect, or another doubt; inactive = no such curve, though single readings can be large; an effect the other way counts as inactive or inconclusive.

CCOc1ccc(NC2SC(=O)N(Cc3ccccc3)C2=O)cc1 (configuration not stated)	FH mod 40µM[activator]
COc1cc2c3cc1Oc1cc(ccc1O)C[C@@H]1c4c(cc(OC)c(O)c4Oc4ccc(cc4)C[C@@H]3N(C)CC2)CC[N+]1(C)C	NTMT1 inh inconclusive (no result: p53null 32C kill, p53null 39C kill)
COc1ccc(OC)c(CNC(=O)Nc2cn(CC(C)C)c(=O)c3ccccc23)c1	FH mod 32µM[activator]
CC(C)Cn1c(-c2ccccc2Cl)nc2ccccc21	none
O=C(CSc1nnc2[nH]c(=O)cc(-c3ccccc3)n12)Nc1cc(C(F)(F)F)ccc1Cl	p53null 32C kill 1.3µM, p53null 39C kill 0.79µM, NTMT1 inh inconclusive, FH mod inconclusive
Cc1ccc(-n2ncc3c(N4CCCCC4)ncnc32)cc1	p53null 32C kill 1.6µM, p53null 39C kill 6.3µM, NTMT1 inh inconclusive
Cc1ccc(S(=O)(=O)Nc2ccc(OC(F)(F)F)cc2C(=O)Nc2nc(-c3ccccc3)cs2)cc1	none (no result: p53null 32C kill, GALC G270D act, p53null 39C kill, FH mod)
CC(=O)Nc1ccc2nc(SCc3ccccc3)sc2c1	FH mod inconclusive
COc1ccc2nc(S(=O)Cc3ncc(C)c(OC)c3C)[nH]c2c1 (configuration not stated)	NTMT1 inh 31.6µM! (no result: p53null 32C kill, p53null 39C kill)
N#Cc1cnc2c(Cl)cc(NCc3cn(CCN4CCCCCC4)nn3)cc2c1Nc1ccc(F)c(Cl)c1	NTMT1 inh 10µM (no result: p53null 32C kill, GALC G270D act, p53null 39C kill)
Cc1cccc(-n2ncc3c(N4CCCC4)ncnc32)c1	none (no result: GALC G270D act, NTMT1 inh, FH mod)
COc1ccc(C(=O)Nc2nc3n(n2)C(c2ccc(F)cc2)C=C(c2ccc(Cl)cc2)N3)cc1 (configuration not stated)	none
CC(C)Cn1c(/C=C/c2ccc(F)cc2)nc2ccccc21	p53null 32C kill 11µM, p53null 39C kill 7.9µM
O=C(Nc1ccc(C(=O)Nc2nccs2)cc1)c1ccc2ccccc2c1	none (no result: p53null 32C kill, GALC G270D act, p53null 39C kill, FH mod)
Cc1ccc(S(=O)(=O)Nc2cc(F)c(F)cc2C(=O)Nc2nc(-c3ccccc3)cs2)cc1	none (no result: p53null 32C kill, GALC G270D act, p53null 39C kill, FH mod)
Cc1cc(N)c2cc(NC(=O)Nc3ccc4nc(C)cc(N)c4c3)ccc2n1	NTMT1 inh 20µM (no result: p53null 32C kill, p53null 39C kill)
CC1(C)CC[C@]2(C(=O)O[C@@H]3O[C@H](CO)[C@@H](O)[C@H](O)[C@H]3O)CC[C@]3(C)C(=CCC4[C@@]5(C)C[C@@H](O)[C@H](O)[C@](C)(C(=O)O)C5CC[C@]43C)C2C1O (some centres not stated)	FH mod inconclusive (no result: p53null 32C kill, GALC G270D act, p53null 39C kill)
O=C1S/C(=C\c2ccc(OCc3cccc(B(O)O)c3)cc2)C(=O)N1Cc1ccc(F)cc1	none (no result: p53null 32C kill, GALC G270D act, p53null 39C kill, FH mod)
CCC[C@H](NC(=O)[C@@H]1[C@H]2CCC[C@H]2CN1C(=O)[C@@H](NC(=O)[C@@H](NC(=O)c1cnccn1)C1CCCCC1)C(C)(C)C)C(=O)C(=O)NC1CC1	NTMT1 inh 45µM (no result: p53null 32C kill, GALC G270D act, p53null 39C kill, FH mod)
NC(=O)c1cccc2[nH]c(-c3ccc([C@H]4CCCN4)cc3F)nc12	NTMT1 inh 45µM (no result: p53null 32C kill, GALC G270D act, p53null 39C kill)
Cc1ccc(S(=O)(=O)Nc2cnccc2C(=O)Nc2nc(-c3ccccc3F)cs2)cc1	none (no result: p53null 32C kill, GALC G270D act, p53null 39C kill, FH mod)
COc1ccc(-n2ncc3c(N4CCCCC4)ncnc32)cc1	p53null 32C kill 2.5µM, p53null 39C kill 4µM (no result: GALC G270D act, NTMT1 inh, FH mod)
Cn1c(=O)c2[nH]cnc2n(C)c1=O	none (no result: p53null 32C kill, p53null 39C kill)
Fc1ccccc1-c1nc(-c2cccc(-c3nn[nH]n3)c2)no1	none (no result: p53null 32C kill, GALC G270D act, p53null 39C kill, FH mod)
CC(C)c1c2cc(-c3ccnc(NC4CCC(NC5CCOCC5)CC4)n3)ccc2nn1C (configuration not stated)	NTMT1 inh 45µM (no result: p53null 32C kill, GALC G270D act, p53null 39C kill)
CCCCC(CC)CNC(=O)c1ccc2c(=O)n(Cc3ccc(OC)cc3)c(=O)[nH]c2c1 (configuration not stated)	none
